Measurements reported in the supplement of paper PMC6555819.

Columns and labels:
Assay in all cases: PBM binding z-score (relative to random genomic background probes); higher = stronger binding; sequences stand for … in GC…GCGATTGACAGCGTAGAATGAAGG
[1] = test system: RARb homodimer (NR concentration 270 nM)
Method in brief: (§1)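 Binding z-scores take random background probes as their reference. They come from custom Agilent 4×180K protein-binding microarrays incubated 1 h with ligand-free nuclear receptor dimers, with antibodies against each partner (one per run) detecting binding. Scanned fluorescence was regression-normalized.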

[2] = test system: RARg:RXRa (NR concentration 270 nM, RXRa partner concentration 90 nM)
Method in brief: as §1

[3] = test system: RARg homodimer (NR concentration 270 nM)
Method in brief: as §1

[4] = test system: RXRa DBDmut IVT, anti-RXR (DBD mutation: RXRa K156A/R161A, NR concentration 90 nM)
Method in brief: as §1

[5] = test system: RXRa homodimer (NR concentration 180 nM)
Method in brief: as §1

[6] = test system: THRa:RXRa (NR concentration 90 nM, RXRa partner concentration 90 nM)
Method in brief: as §1

[7] = test system: THRa homodimer (NR concentration 90 nM)
Method in brief: as §1

[8] = test system: VDR homodimer (NR concentration 270 nM)
Method in brief: as §1

Sequence | PBM binding z-score [1] | PBM binding z-score [2] | PBM binding z-score [3] | PBM binding z-score [4] | PBM binding z-score [5] | PBM binding z-score [6] | PBM binding z-score [7] | PBM binding z-score [8]
ACTTGGAGGACAAAGGTCAGAGCTACGCCAGTGA | 4.32 | 6.26 | 5.66 | 1.71 | 5.24 | 3.55 | 0.496 | 1.62
CGAACTAGGTCACAAGGACAGTGAAGAGGTTGGA | 3.36 | 4.24 | 4.8 | 1.32 | 3.1 | 3.33 | 1.7 | 0.816
CGAACTAGGTCACCAGGACAGTGTAGAGGTTGGA | 3.53 | 4.35 | 5.47 | 1.65 | 3.25 | 3.47 | 2.14 | 0.343
CGAACTAGGTCAGAACAGTACAGTGAAGGATGAT | 1.96 | 2.46 | 3.33 | 0.94 | 1.27 | 1.83 | 0.222 | 0.229
GCTTCCGGGTCAAAGGTTATAGCATGAATAGAAT | 2.99 | 6.81 | 4.53 | 2.8 | 9.29 | 4.61 | 1.46 | 2.25
CCTAGTTGGTCAGGAAGTCACACACCGGATATGA | 1 | 0.765 | 0.857 | 0.171 | 0.568 | 0.226 | 0.522 | 0.457
CCGAGTAGGTTACGAGGGGGCAGTCAGTGCGAAT | 2.02 | 2.81 | 2.42 | 0.582 | 1.55 | 3.29 | 0.478 | 1.68
TCGAGTAGGTGACGGGGGCATTCAGGGATGAAGA | 2.01 | 2.59 | 1.91 | 1.94 | 1.86 | 3.83 | 1.64 | 3.28
CTAAGTAGGTTAAGGGGGTCATTCAGTTTGAAAG | 3.97 | 4.97 | 4.03 | 2.69 | 5.62 | 3.64 | 2.28 | 6.08
TCGAGTAGGTTACGGGGGAATTCAGGGATGAAGA | 1.1 | 1.42 | 1.05 | 0.995 | 1.37 | 1.93 | 0.716 | 0.477
CTATGTAGGTTAAGGGGGTCATTCTGTTTGAAAG | 3.79 | 4.83 | 3.82 | 2.56 | 5.51 | 3.69 | 2.09 | 4.58
CGAACTAGTTCAAGGACAGTGAATCTCCGCACGC | 0.95 | 0.588 | 0.91 | 1.78 | 0.544 | 2.01 | 1.47 | 0.883
CGAACTAGGTGAAAGGACAGTGAAAGGCGACGTA | 1.15 | 0.833 | 1.07 | -0.365 | 0.373 | 0.672 | -0.413 | -0.349
GCTATTAGGTGAAAGGGCAACCGAATGATTCTCG | 2.47 | 2.34 | 1.75 | 0.924 | 2.35 | 2.04 | 0.498 | 0.381
ATCTCTAGGTTAAAGTTCAGTGAATCCCGAGGAT | 2.94 | 3.52 | 3.27 | 1.18 | 4.46 | 2.3 | 0.775 | 3.12
TCTACTTGGTCACGGAGGTCACACACGACGGGTA | 4.43 | 5.15 | 5.47 | 1.33 | 5.3 | 3.6 | 3.15 | 3.56
CTATGTAGGTTAAGGGGGACATTCAGTTTGAAAG | 1.99 | 1.81 | 1.7 | 1.47 | 1.39 | 2.23 | 1.37 | 2.64
CCTGCTAGTTCATGGTCAGCTAATCTACAGTATG | 0.96 | 0.833 | 1.06 | 2.43 | 0.309 | 0.298 | -0.142 | 1.09
CGTCGGAGGACAGAAGGTCAGAGCTGTCCGCTTT | 3.36 | 3.56 | 3.38 | 0.338 | 1.83 | 2.08 | -0.192 | 0.136
CGAACTAGGTCAAAGTACAGTGAAAGGCGACGTA | 2.8 | 4.13 | 4.62 | 2 | 3.1 | 2.57 | 0.294 | 0.766
TAGCCTAGGCCATGGGCCAGTATACCACGCGAAC | -0.0202 | -0.148 | 0.285 | -1.69 | -0.256 | -0.253 | -0.645 | -0.837
AGAACGAGGGCAATGAGTTCATAGCACGGGTGGC | 2.84 | 2.78 | 2.56 | 3.91 | 2.42 | 2.58 | 0.398 | 10.3
TCGAGTAGGTTACGGGGGCATTCCGGGATGAAGA | 2.02 | 3.36 | 2.56 | 1.49 | 2.87 | 3.7 | 0.954 | 2.67
CGAACTAGCTCAAAGGACAGTGAAAGGCGACGTA | 0.955 | 0.138 | 0.6 | -0.347 | -0.119 | 0.0409 | -0.622 | -0.00865
TCGAGTAGGTTACGGGGGCGTTCAGGGATGAAGA | 1.66 | 2.9 | 1.99 | 1.4 | 2.05 | 3.24 | 1.34 | 3.52
CCTTACGGGTCAAGGTTATACCACGGGTGGTACG | 3.44 | 4.96 | 4.75 | 0.758 | 5.09 | 2.97 | 0.619 | 1.65

Sequence | PBM binding z-score [1] | PBM binding z-score [2] | PBM binding z-score [3] | PBM binding z-score [4] | PBM binding z-score [5] | PBM binding z-score [6] | PBM binding z-score [7] | PBM binding z-score [8]
ATATGTAGGTTAGGGGCATTCAGAAAGTAGGGAA | 2.01 | 1.14 | 1.14 | 1.45 | 1.21 | 1.73 | 1.35 | 1.82
TCGAGCAGGTTACGGGGGCATTCAGGGATGAAGA | 2.18 | 3.37 | 2.29 | 1.34 | 2.92 | 3.65 | 0.993 | 2.9
CAAACTAGGTCAAAGGACAGTGAAAGGCGACGTA | 2.87 | 3.97 | 4.47 | 1.68 | 2.86 | 2.78 | 0.733 | 0.509
CGTCCAAGGTCAGCAGGTGAGTGAAAGCGACGTG | 3.84 | 5.23 | 6.27 | 2.47 | 3.87 | 3.28 | 1.95 | 0.692
CGAACTAGGTCACAGGACAGTGAAAGGCGACGTA | 3.12 | 4.25 | 4.96 | 1.61 | 3.27 | 2.86 | 0.815 | 0.381
ATATGTGGGTTAGGGTCATTCAGAAAGTAGGGAA | 3.67 | 4.16 | 3.23 | 2.95 | 5.55 | 4.42 | 4.11 | 4.92
TCTAGGAGGACACGAAGGTCAGAGCTTTCCAGAG | 3.47 | 3.15 | 3.8 | 0.842 | 2.01 | 2.61 | 0.635 | 0.851
CTTTGTAGGTTAAGGGGGTCATTCAGTTTGAAAG | 3.99 | 5.28 | 4.16 | 2.79 | 6.08 | 3.97 | 2.08 | 5.68
CTATGTAGGTTAAGGGGGTAATTCAGTTTGAAAG | 1.84 | 2.06 | 1.59 | 1.27 | 1.95 | 2.44 | 1.35 | 1.41
CTATGTAGGTTATGGGGGTCATTCAGTTTGAAAG | 4.1 | 5.57 | 4.08 | 2.33 | 6.38 | 3.9 | 2.67 | 6.69
CCTTACGGGTCACTTACAGGTTATAGCATTTGGA | 3.2 | 5.65 | 4.51 | 2.19 | 4.62 | 2.95 | 0.577 | 1.66
TCGAGTAGGCTACGGGGGCATTCAGGGATGAAGA | 1.01 | 1.2 | 0.904 | 0.682 | 1.13 | 3.63 | 0.228 | 2.66
TAGCCTAGGTCCTTCAGGGGCCAGTATAGAAAGC | 0.357 | 0.825 | 0.108 | -1.03 | -0.259 | 0.402 | -0.799 | -0.422
CCTAGCAGGCCACGGTCACTCAAGCATTTCGCTT | 1.74 | 0.739 | 1.19 | 0.229 | 0.221 | 0.45 | 0.288 | -0.0513
CGTCCAAGGTCAGCAGGTCAGAGAAAGCGACGTG | 4.32 | 6.59 | 6.67 | 2.55 | 5.72 | 3.92 | 2.42 | 1.83
GACACAGGGTCAGCTAGAGGCCAGAGTATGGAAA | 3.17 | 6.46 | 4.41 | 1.3 | 4.1 | 3.1 | -0.0446 | 0.591
TCGAGTAGGTTCCGGGGGCATTCAGGGATGAAGA | 1.25 | 1.57 | 1.13 | 1.02 | 1.33 | 3.53 | 1.08 | 3.01
ATTTGTAGGTTAGGGTCATTCAGAAAGTAGGGAA | 3.88 | 4.4 | 3.72 | 2.82 | 5.6 | 4.17 | 3.71 | 4.56
AATACAGGGTCACTGGGCCAGAGTAGGTACGAAT | 3.72 | 5.73 | 5.37 | 2.35 | 6.2 | 3.59 | 1.3 | 2.73
CGTCCAACGTCAAGGTCAGTGAAAGAGACTCGAA | 3.13 | 2.61 | 3.16 | 0.737 | 1.9 | 2.57 | 1.67 | 0.844
TCGATTAGGTTACGGGGGCATTCAGGGATGAAGA | 2.92 | 3.79 | 3.07 | 2.95 | 3.17 | 4.36 | 2.54 | 4.05
TCTTGTAGATCAAAGGTTAAGACAGCCGAAGCCT | 1.45 | 1.94 | 1.05 | 0.925 | 3.08 | 1.24 | -0.0838 | 0.141
ACTCGGAGGACAAAGGTCAGAACTACGCCAGTGA | 3.96 | 5.75 | 4.61 | 1.08 | 4.75 | 3.28 | 0.786 | 0.984
CGAACTAGGTCACCAGGACGGTGAAGAGGTTGGA | 3.1 | 4.28 | 5.25 | 0.756 | 3.01 | 3.04 | 0.961 | 0.435
CCGAGTAGCTTACGAGGGGGCATTCAGTGCGAAT | 1 | 1.05 | 0.544 | 1.5 | 0.627 | 1.8 | -0.07 | 2.86
AGTCAAAGTTCAGGACGAGATAACGTAAAGCACG | 2.69 | 3.84 | 4.59 | 2.82 | 2.8 | 1.76 | 0.431 | 1.95
